Shown are actives, neighbours in structure and some others; about 1.4% of the full set was active somewhere.
BRCA1 expr up: qHTS Assay to Identify Small Molecule Activators of BRCA1 Expression; MCF7-BRCA1-FFLuc reporter, luminescence, 48 h; response scale: scaled: vehicle 0%, 10 µM genistein 100%; hit rate 1.1% among 380,000; AID 624202, 2012; Potency, µM (titrated, usually from 46.1 µM), hits mostly activators; also: nearly all actives have a fitted effect of over 80% in size
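Reporter cells (MCF7, BRCA1 promoter-firefly luciferase) received library compounds across a concentration series for 48 h. End-point luminescence was measured and concentration-effect curves derived after normalization.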
IL-2 act: qHTS of IL-2 Activators; hit rate 0.065% among 360,000; IL-2 activation reporter assay, cell-based qHTS; stimulated with anti-CD3/CD4/CD28 beads; in transgenic mouse T cells; activation, % (series mostly up to about 46 µM); in the data active = activation above about 50%; inconclusive = mostly about 30% to 49%
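Readout is EGFP and DsRed signal by fluorescent plate cytometry after 18 h at 37 degrees C. Transgenic mouse T cells (750/well) received compound for 60 min before bead stimulation (anti-CD3, anti-CD4, anti-CD28); memory T cells served as non-tolerant control.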
p53 reactivation: qHTS assay for re-activators of p53 using a Luc reporter | H1299 p53-A138V BP100-luciferase reporter, luminescence, 24 h | hit rate 0.063% among 320,000 | Potency, µM (series often up to 92.2 µM), hits mostly activators; also: nearly all actives have a fitted effect of over 45% in size
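H1299 (p53-null), stable ts p53-A138V + BP100-Luc; 1000 cells/well, Opti-MEM/10% FBS; cpd 4 pt, 1:5; 24 h, 37 deg C, 5% CO2; detection reagent 10 min RT; luminescence.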
uPA generation: qHTS for Inhibitors of Cell Surface uPA Generation. cell surface uPA generation assay, qHTS. Potency, µM (top dose mostly 38.3 µM), hits mostly inhibitors. hit rate 0.31% among 330,000. AID 540303, 2011; active = well fitted inhibition curve with a large enough effect; inconclusive = small, poorly fitted or top-dose-only effect; inactive = no such curve, though single readings can be large or run the other way; tested in mouse RAW 264.7 cells; also: nearly all actives have a fitted effect of over 55% in size
TCR act: Activators of T cell receptors: qHTS campaign. primary human leukocytes, anti-CD3, IL-2 HTRF, 48 h. Potency, µM (series often up to 9.22 µM), actives largely listed as activators. 330,000 tested, under 10 active
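Compounds are tested in HTS on primary human leukocytes co-incubated with a-CD3 beads for 48 hr. IL-2 output is measured by time-resolved FRET.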
Large screens that a line does not name were inactive. Unless noted, calls follow the shape of the dose curve; as a rule, active = well fitted curve in the direction sought with a large enough effect; inconclusive = small, poorly fitted or top-dose-only effect, or another doubt; inactive = no such curve, though single readings can be large; an effect the other way counts as inactive or inconclusive.

COc1ccc2cc(C(=O)NCc3ccccc3)[nH]c2c1	none
CC(=O)c1ccccc1S(=O)(=O)N1CCN(c2nc(-c3cccs3)nc3ccccc23)CC1	none (no result: IL-2 act, p53 reactivation, uPA generation, TCR act)
COc1ccc(-c2coc3cc(O[C@@H]4O[C@H](CO)[C@@H](O)[C@H](O)[C@H]4O)ccc3c2=O)cc1	BRCA1 expr up 2.8µM, p53 reactivation inconclusive, uPA generation inconclusive
Cc1cccc(CSc2cn(CC(=O)N3CCOCC3)c3ccccc23)c1	BRCA1 expr up 3.55µM, p53 reactivation inconclusive
O=C1NCCN/C1=C\C(=O)c1ccc(Br)cc1	BRCA1 expr up inconclusive, uPA generation inconclusive
O=C(CSc1nc2cc(C(=O)NC3CCCC3)ccc2c(=O)n1CC1CCCO1)c1cccc(Cl)c1 (centres undefined)	none (no result: IL-2 act, p53 reactivation, uPA generation, TCR act)
Cc1cccc(C(=O)NNC(=O)c2cccc(C)c2)c1	none
COc1cccc(CNC(=O)CSc2ncc(S(=O)(=O)c3ccc(C)c(Cl)c3)c(=O)[nH]2)c1	none (no result: IL-2 act, p53 reactivation, uPA generation, TCR act)
N/C(=N\OC(=O)Cc1ccccc1)c1ccccn1	BRCA1 expr up inconclusive, p53 reactivation inconclusive
O=C(Cc1ccc(-n2cccc2)cc1)NCc1ccccc1Cl	none
COc1ccc2nc3sc(C(=O)Nc4cc(Cl)c(OC)cc4OC)cc3cc2c1	none (no result: IL-2 act, p53 reactivation, uPA generation, TCR act)
Cc1nn(CC(=O)NCc2ccccc2)c(C)c1[N+](=O)[O-]	none
O=[N+]([O-])c1ccc(C(O)CSC(=S)N2CCCCC2)cc1 (centres undefined)	BRCA1 expr up 3.98µM, p53 reactivation inconclusive
Cc1cccc(C(=O)N=c2sccn2C)c1[N+](=O)[O-]	BRCA1 expr up 5.01µM
CCOC(=O)c1cc(S(=O)(=O)Nc2ccccc2OCC)[nH]n1	none (no result: IL-2 act, p53 reactivation, uPA generation, TCR act)
Cc1cc(C(=O)NCCc2ccccc2)ccc1[N+](=O)[O-]	BRCA1 expr up 6.3µM
Cc1nn(CC(=O)c2ccccc2Cl)c(C)c1[N+](=O)[O-]	BRCA1 expr up 10µM
CCN(/C=N/c1sc2c(c1C#N)CCCCC2)CC	BRCA1 expr up 6.31µM
Nc1ccc2nc(-c3cccc(-c4nc5ccc(N)cc5[nH]4)c3)[nH]c2c1	none
COc1ccc2sc(NC(C)=O)nc2c1	BRCA1 expr up inconclusive, p53 reactivation inconclusive
O=C(CCSc1ccccc1)Nc1ccc(OCc2ccccc2)cc1	BRCA1 expr up 11.2µM
O=C(Cc1ccccc1)NCc1ccc(-n2cccc2)cc1	uPA generation 1.78µM
CC(=O)Nc1ccc(NC(=O)c2cccc(S(=O)(=O)N3CCCCCC3)c2)cc1	none
CCC(=O)c1cn(CC(=O)NCc2ccco2)c2ccccc12	BRCA1 expr up 11.2µM (no result: p53 reactivation)
CCCCN(C)CCNC(=O)c1ccc(Cn2c(=O)[nH]c3cc(OC)c(OC)cc3c2=O)cc1	none (no result: IL-2 act, p53 reactivation, uPA generation, TCR act)
O=C(Nc1ccccc1)N1CC=C(c2ccc(F)cc2)CC1	BRCA1 expr up 3.98µM, p53 reactivation inconclusive
O=C(CSc1nc2ccccc2[nH]1)Nc1ccc2c(c1)OCCO2	BRCA1 expr up 10µM, p53 reactivation inconclusive
CCOC(=O)C1(Cc2ccccc2)CCCN(C(=O)COc2ccccc2OC)C1 (centres undefined)	BRCA1 expr up 10µM (no result: p53 reactivation, uPA generation, TCR act)
CCn1c(COc2ccccc2C)nc2ccccc21	BRCA1 expr up 7.9µM, p53 reactivation inconclusive
Brc1ccccc1-n1nnc(-c2nccs2)n1	BRCA1 expr up 4.47µM, uPA generation inconclusive
O=C(Nc1ccc(Cl)c(C(F)(F)F)c1)C1CCN(S(=O)(=O)c2cccc3nonc23)CC1	none (no result: IL-2 act, p53 reactivation, uPA generation, TCR act)
c1ccc(-n2nnc(-c3nccs3)n2)cc1	BRCA1 expr up 2.82µM, uPA generation inconclusive (no result: p53 reactivation)
Clc1ccc(OCCCN2CCCCC2)c(Br)c1	BRCA1 expr up 10µM, p53 reactivation inconclusive
CC1CCCN(C(=O)CSc2nc3ccccc3o2)C1 (centres undefined)	BRCA1 expr up 8.91µM, p53 reactivation inconclusive (no result: TCR act)
O=C(Cn1c(SCCOc2ccc(Cl)cc2)nc2ccccc21)N1CCCCC1	none (no result: IL-2 act, p53 reactivation, uPA generation, TCR act)
CCOC(=O)c1nnn(-c2ccc([N+](=O)[O-])cc2[N+](=O)[O-])c1C	uPA generation 8.91µM
O=C(Cn1nnc(-c2ccccc2F)n1)Nc1ccc2c(c1)OCCO2	BRCA1 expr up 8.91µM, p53 reactivation inconclusive
c1ccc2c(c1)Nc1cc3ccccc3cc1S2	BRCA1 expr up 7.1µM
Fc1cccc(Cl)c1CSc1nnc2ccccn12	BRCA1 expr up inconclusive
